Reference: PubChem BioAssay (Tox21)
Results filed as inconclusive are left out. Calls of active or inactive are those of the source. Unless noted, the call rests on the fitted dose curve; in most records, active means well fitted curve in the direction sought with a large enough effect in the repeat runs; inconclusive means weak or mixed curves; inactive means no such curve, though single readings can be large; an effect the other way counts as inactive or inconclusive.

How the values were obtained:
[1] = qHTS assay to identify small molecule antagonists of the estrogen receptor alpha (ER-alpha) signaling pathway using the BG1 cell line in the presence of 0.1 nM 17-beta-estradiol - cell viability counter screen (AID 1259241); further: nearly all actives have a fitted effect of over 40% in size
How it was run: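 CellTiter-Fluor read (30 min, 37C) on ER-alpha/ERE-luc VM7Luc4E2 cells; 22 hr compound treatment; agonist 0.1 nM E2 final; same-well multiplex.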

[2] = qHTS assay to identify small molecule antagonists of the androgen receptor (AR) signaling pathway using the MDA cell line in the presence of 0.5 nM R1881 - cell viability counter screen (AID 1259242); further: nearly all actives have a fitted effect of over 45% in size
How it was run: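 Live-cell protease fluorescence, CellTiter-Fluor, 30 min at 37C. Cells: MDA-kb2, 3,000/well, preincubated 5 hr. Compounds plus 0.5 nM R1881 final, 16 hr, 37C, 0% CO2.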

[3] = qHTS assay to identify small molecule phospholipidosis (PLD) inducers (AID 1259344; active means well fitted curve in the direction sought with a large enough effect; an effect the other way counts as inactive or inconclusive)
How it was run: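 After 4 h attachment on collagen I, HepG2 cells were dosed with compound alongside LipidTOX Red, kept 24 h at 37 C, fixed, and imaged for lamellar phospholipid pits.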

[4] = qHTS assay to identify small molecule HDAC inhibitors (AID 1259364);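 further: wild-type HCT-116 cells with endogenous class I/II HDAC activity; top concentration of the series differs between compounds; nearly all actives have a fitted effect of over 45% in size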
How it was run: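 HCT-116 (wild type), 1,500 cells/well, overnight; compound 2 hr 37C 5% CO2; HDAC-Glo I/II reagent 30 min RT; luminescence readout.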

[5] = qHTS assay to identify small molecule HDAC inhibitors - cell viability counter screen (AID 1259365); further: series mostly up to about 92 µM; nearly all actives have a fitted effect of over 50% in size
How it was run: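 To flag cytotoxic hits, 1,500 wild-type HCT-116 cells per well, plated the day before, receive test compounds for 2hr at 37 C before CellTiter-Glo reagent and a luminescence read.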

[6] = qHTS assay to identify small molecule agonists of the sonic hedgehog signaling (Shh) pathway - cell viability counter screen (AID 1259366); further: nearly all actives have a fitted effect of over 50% in size
How it was run: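 Fluorescence from CellTiter-Fluor reports live cells in this counter screen. NIH/3T3-derived Gli1-Luc reporter cells receive test compounds for 24hr at 37C; reagent goes in at 23hr.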

[7] = qHTS assay to identify small molecule antagonists of the sonic hedgehog signaling (Shh) pathway - cell viability counter screen (AID 1259367); further: nearly all actives have a fitted effect of over 55% in size
How it was run: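 Conditioned medium drove Shh signaling in 3T3 Gli1-Luc cells exposed to compounds at 37C and 5% CO2. Viability was determined from CellTiter-Fluor fluorescence, with reagent incubated 1 hr after 23 hr of treatment.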

[8] = qHTS assay to identify small molecule agonists of the sonic hedgehog signaling (Shh) pathway (AID 1259368; calls by dose curve;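 further: NIH/3T3-derived 3T3Gli1-Luc cells carrying a stable Gli1-driven firefly luciferase reporter; series mostly up to about 92 µM; nearly all actives have a fitted effect of over 15% in size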)
How it was run: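 Read-out: firefly luciferase luminescence from a Gli1 response element reporter stably integrated in NIH/3T3-derived 3T3Gli1-Luc cells, measured 30 min at room temperature after reagent addition. Compound exposure lasted 24 hr at 37 C, 5% CO2.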

[9] = qHTS assay to identify small molecule antagonists of the sonic hedgehog signaling (Shh) pathway (AID 1259369; calls by dose curve; further: nearly all actives have a fitted effect of over 45% in size; further: potency means the concentration at half of the fitted maximal effect)
How it was run: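 Luminescence readout: firefly Luc under Gli1 response element in 3T3Gli1-Luc cells (NIH/3T3 clone). Antagonist mode, stimulation by conditioned medium; compound exposure 24hr at 37 C, 5% CO2.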

[10] = biological target: Estrogen receptor beta (Homo sapiens) (UniProt Q92731); assay: qHTS assay to identify small molecule agonists of the estrogen receptor beta (ER-beta) signaling pathway (AID 1259377; active means well fitted activation curve with a large enough effect in the signal ratio in the repeat runs, not every such curve was filed as active; the % refers to the signal ratio)
How it was run: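 Screening used GripTite ER-beta-UAS-bla cells held in 2% charcoal-stripped FBS medium. After overnight (16 hr) compound incubation at 37C, beta-lactamase activity was detected with a FRET substrate by fluorescence.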

[11] = biological target: Estrogen receptor beta (Homo sapiens) (UniProt Q92731); assay: qHTS assay to identify small molecule antagonists of the estrogen receptor beta (ER-beta) signaling pathway (AID 1259378; active means well fitted inhibition curve with a large enough effect in the signal ratio in the repeat runs, not every such curve was filed as active; the % refers to the signal ratio)
How it was run: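 ER-beta-UAS-bla HEK293T (GripTite) cells in 2% charcoal-stripped FBS medium were preincubated 6 hr at 37C, dosed with compound, then stimulated with 1 nM E2 (final) for 16 hr; beta-lactamase reporter read by B/G FRET fluorescence after 2 hr substrate loading.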

[12] = qHTS assay to identify small molecule agonists of the androgen receptor (AR) signaling pathway in the presence of an antagonist - cell viability counter screen (AID 1259379);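 further: MDA-kb2 human breast cancer cells carrying an MMTV luciferase reporter; series mostly up to about 92 µM; nearly all actives have a fitted effect of over 25% in size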
How it was run: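 Viability counter screen: CellTiter-Fluor fluorescence, measured in the same wells as the luciferase read-out. MDA-kb2 cells, 3,000/well, with nilutamide at 3.0uM final and compounds at 15 concentrations, 16 hr at 37C, 0% CO2.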

[13] = qHTS assay to identify small molecule agonists of the estrogen receptor beta (ER-beta) signaling pathway - cell viability counter screen (AID 1259380); further: nearly all actives have a fitted effect of over 30% in size
How it was run: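 Luminescence read-out (CellTiter-Glo, 30 min, room temp) taken in the same wells as the beta-lactamase reporter assay; ER-beta-UAS-bla HEK293T cells exposed to DMSO-dissolved compounds for 16 hr at 37C in 2% charcoal-stripped FBS medium.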

[14] = qHTS assay to identify small molecule antagonists of the estrogen receptor beta (ER-beta) signaling pathway - cell viability counter screen (AID 1259382); further: series mostly up to about 92 µM; nearly all actives have a fitted effect of over 55% in size
How it was run: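 Luminescent ATP read-out (CellTiter-Glo, 30 min, RT) taken in the same wells as the bla reporter assay. HEK293T ER-beta-UAS-bla cells in 2% charcoal-stripped FBS were exposed to compounds with 1nM E2 for 16 hr at 37C.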

[15] = qHTS assay to identify small molecule agonists or antagonists of the thyroid stimulating hormone receptor (TSHR) signaling pathway - wild type cell line counter screen (AID 1259384; calls by dose curve)
How it was run: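 Wild-type HEK293 cells were plated 18 h at 37 C/5% CO2, pin-dosed with compound plus Ro20-1724 medium, held 30 min at room temperature, then given cAMP-d2 and anti-cAMP-cryptate; fluorescence was read after 1 h. Fifteen concentrations, triplicate.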

[16] = biological target: Thyrotropin receptor (Homo sapiens) (UniProt P16473); assay: qHTS assay to identify small molecule antagonists of the thyroid stimulating hormone receptor (TSHR) signaling pathway (AID 1259385; calls by dose curve; further: nearly all actives have a fitted effect of over 20% in size)
How it was run: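 TSHR-HEK293 cells were plated and held 18 h at 37C/5% CO2, then given compound plus Ro20-1724 and stimulated with TSH at 1.5 ng/mL final. After 30 min at room temperature, cAMP was detected with cAMP-d2/anti-cAMP-cryptate (1 h) by fluorescence.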

[17] = biological target: Estrogen receptor (Homo sapiens) (UniProt P03372); assay: qHTS assay to identify small molecule antagonists of the estrogen receptor alpha (ER-alpha) signaling pathway using the BG1 cell line in the presence of 0.1 nM 17-beta-estradiol (AID 1259244); further: nearly all actives have a fitted effect of over 50% in size
How it was run: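 Luminescence after ONE-Glo (30 min, room temperature) measured ERE-luciferase activity in VM7Luc4E2 cells treated 22 h with compound and 0.1 nM final 17beta-estradiol as stimulator.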

[18] = biological target: Estrogen receptor (Homo sapiens) (UniProt P03372); assay: qHTS assay to identify small molecule agonists of the estrogen receptor alpha (ER-alpha) signaling pathway in the presence of an antagonist (AID 1259383; calls by dose curve; further: top concentration of the series differs between compounds; nearly all actives have a fitted effect of over 15% in size)
How it was run: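 Luciferase luminescence (ONE-Glo, 30min at room temperature) measured in VM7Luc4E2 cells after 22hr compound exposure at 15 concentrations, with 10.0nM ICI-182,780 final present; cells express endogenous ER-alpha and carry four EREs upstream of luciferase.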
On the % scale 0 is the no-effect control and ±100 the full control effect.

Sequence of Thyrotropin receptor (Homo sapiens) (P16473 whole entry, looked up): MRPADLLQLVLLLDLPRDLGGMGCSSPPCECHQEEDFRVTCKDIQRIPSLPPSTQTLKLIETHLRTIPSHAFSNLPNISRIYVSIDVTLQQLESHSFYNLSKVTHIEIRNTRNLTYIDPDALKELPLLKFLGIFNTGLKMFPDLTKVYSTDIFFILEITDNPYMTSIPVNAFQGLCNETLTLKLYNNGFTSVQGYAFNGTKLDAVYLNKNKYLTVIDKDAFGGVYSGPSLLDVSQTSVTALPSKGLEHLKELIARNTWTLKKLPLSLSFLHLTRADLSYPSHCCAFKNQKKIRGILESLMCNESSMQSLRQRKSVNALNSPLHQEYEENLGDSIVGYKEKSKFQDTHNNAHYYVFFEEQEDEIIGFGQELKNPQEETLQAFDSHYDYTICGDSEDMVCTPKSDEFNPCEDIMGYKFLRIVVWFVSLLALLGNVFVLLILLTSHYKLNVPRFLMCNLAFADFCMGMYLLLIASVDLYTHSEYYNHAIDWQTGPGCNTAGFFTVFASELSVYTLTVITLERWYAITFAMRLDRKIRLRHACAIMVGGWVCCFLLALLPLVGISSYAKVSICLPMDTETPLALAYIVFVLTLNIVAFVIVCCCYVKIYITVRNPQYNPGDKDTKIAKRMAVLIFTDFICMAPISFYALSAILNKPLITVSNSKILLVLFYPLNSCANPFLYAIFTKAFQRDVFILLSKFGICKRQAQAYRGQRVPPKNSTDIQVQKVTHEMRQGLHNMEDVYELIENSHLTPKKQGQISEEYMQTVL
Sequence of Estrogen receptor beta (Homo sapiens) (Q92731 whole entry, looked up): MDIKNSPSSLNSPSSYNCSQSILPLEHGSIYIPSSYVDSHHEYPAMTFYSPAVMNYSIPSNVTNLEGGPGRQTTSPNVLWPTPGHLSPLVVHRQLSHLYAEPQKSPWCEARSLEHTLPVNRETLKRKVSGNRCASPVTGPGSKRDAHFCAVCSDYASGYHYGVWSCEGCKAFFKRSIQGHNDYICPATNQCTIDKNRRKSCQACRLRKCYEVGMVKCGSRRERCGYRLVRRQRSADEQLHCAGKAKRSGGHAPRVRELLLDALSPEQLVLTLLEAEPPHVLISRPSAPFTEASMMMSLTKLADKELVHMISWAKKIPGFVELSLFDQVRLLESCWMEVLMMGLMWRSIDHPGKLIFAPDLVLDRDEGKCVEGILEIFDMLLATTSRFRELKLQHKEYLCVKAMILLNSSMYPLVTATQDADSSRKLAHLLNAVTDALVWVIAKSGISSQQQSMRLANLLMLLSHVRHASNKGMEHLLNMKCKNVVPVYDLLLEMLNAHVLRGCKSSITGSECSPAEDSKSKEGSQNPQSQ
Sequence of Estrogen receptor (Homo sapiens) (P03372 whole entry, looked up): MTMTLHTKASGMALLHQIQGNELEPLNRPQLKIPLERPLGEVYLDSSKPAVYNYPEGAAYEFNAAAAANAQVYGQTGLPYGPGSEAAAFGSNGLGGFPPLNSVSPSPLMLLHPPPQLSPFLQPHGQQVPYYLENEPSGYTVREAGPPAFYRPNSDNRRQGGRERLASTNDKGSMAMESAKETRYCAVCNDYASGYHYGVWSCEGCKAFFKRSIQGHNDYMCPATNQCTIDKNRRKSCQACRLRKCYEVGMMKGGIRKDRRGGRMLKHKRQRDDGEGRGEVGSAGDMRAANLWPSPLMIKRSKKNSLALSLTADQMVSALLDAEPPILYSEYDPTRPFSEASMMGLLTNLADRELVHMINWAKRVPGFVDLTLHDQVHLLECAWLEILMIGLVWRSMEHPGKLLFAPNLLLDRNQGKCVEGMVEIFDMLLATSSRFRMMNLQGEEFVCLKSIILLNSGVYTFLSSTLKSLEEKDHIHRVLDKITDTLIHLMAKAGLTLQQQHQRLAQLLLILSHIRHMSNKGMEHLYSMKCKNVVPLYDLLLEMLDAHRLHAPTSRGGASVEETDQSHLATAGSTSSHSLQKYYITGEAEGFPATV

N[C@@H](COP(=O)(O)O)C(=O)O
inactive: activity change, negative = cytotoxicity [1] 0.527% [at 19 µM] | viability change, negative = cytotoxic [2] 4.56% [at 19 µM] | outcome [3] | activity change, negative = inhibition [4] -0.0158% [at 19 µM] | activity change, negative = cytotoxicity [5] 0.384% [at 19 µM] | viability change, negative = cytotoxic [6] -4.16% [at 19 µM] | viability change, negative = cytotoxic [7] 5.61% [at 19 µM] | activity change [8] -1.5% [at 18.9 µM] | activity change, negative = inhibition [9] 28.3% [at 19 µM] | activation [10] 0.272% [at 19 µM] | activity, negative = inhibition [11] 18.6% [at 19 µM] | activity change, negative = cytotoxicity [12] -2.46% [at 19 µM] | activity change, negative = cytotoxicity [13] 5.8% [at 19 µM] | activity change, negative = cytotoxicity [14] 9.58% [at 19 µM] | cAMP activity change [15] 0.501% [at 18.9 µM] | activity change, negative = inhibition [16] -0.736% [at 19 µM]

Cc1ccccc1C(=O)Nc1ccc(C(=O)N2CCCC(N(C)C)c3ccccc32)cc1 (centres undefined)
active: Potency [9] 15 µM
inactive: Potency [1] | outcome [2] | Potency [17] | Potency [4] | outcome [5] | outcome [8] | Potency [10] | outcome [11] | Potency [12] | outcome [14] | outcome [18] | outcome [15]

CN=C(NC#N)Nc1ccc(C2=NNC(=O)CC2C)cc1 (centres undefined)
inactive: Potency [1] | outcome [2] | outcome [3] | Potency [4] | outcome [5] | Potency [6] | Potency [7] | outcome [8] | Potency [9] | Potency [12] | Potency [13] | outcome [14] | outcome [15] | outcome [16]

CCOC(=O)CC(=O)c1ccccc1
inactive: Potency [1] | outcome [2] | Potency [17] | outcome [5] | Potency [6] | Potency [7] | outcome [8] | Potency [9] | Potency [10] | outcome [11] | Potency [12] | Potency [13] | outcome [14] | outcome [18] | outcome [15] | outcome [16]

COc1ccc(C2CNC(=O)C2)cc1OC1CCCC1 (centres undefined)
inactive: Potency [1] | outcome [2] | outcome [3] | Potency [4] | outcome [5] | Potency [6] | outcome [8] | Potency [10] | outcome [11] | Potency [13] | outcome [14] | outcome [15] | outcome [16]

CC(=O)N[C@@H](CCC(=O)O)C(=O)O
inactive: Potency [1] | outcome [2] | outcome [3] | Potency [4] | outcome [5] | Potency [6] | Potency [7] | outcome [8] | Potency [9] | Potency [10] | outcome [11] | Potency [12] | Potency [13] | outcome [14] | outcome [15] | outcome [16]

CC1=C(C(=O)O)N2C(=O)[C@@H](NC(=O)[C@H](N)c3ccc(O)cc3)[C@H]2SC1
inactive: Potency [1] | outcome [2] | outcome [3] | Potency [4] | outcome [5] | Potency [6] | Potency [7] | outcome [8] | Potency [9] | Potency [10] | outcome [11] | Potency [12] | outcome [15] | outcome [16]

NCCS
inactive: Potency [1] | outcome [2] | outcome [3] | Potency [4] | outcome [5] | Potency [6] | Potency [7] | outcome [8] | Potency [9] | Potency [10] | outcome [11] | Potency [12] | Potency [13] | outcome [14]

CCCCCCOc1ccccc1C(N)=O
inactive: Potency [1] | outcome [2] | outcome [3] | outcome [5] | Potency [6] | outcome [8] | Potency [10] | outcome [11] | Potency [13] | outcome [14] | outcome [18] | outcome [15] | outcome [16]
